TIM10 inh = inhibits growth of TIM10 yeast strain; S. cerevisiae TIM10 strain growth, BacTiter-Glo luminescence, 24 h; inhibition, % at 10 µM; 1.4% of 330,000 active;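 active = inhibition of 40% or more at the single tested concentration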;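 note: wild-type TIM10 isogenic control strain grown at permissive 25 °C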
tim10-1 inh = tim10-1 yeast growth inhibition; 2.2% of 330,000 active; inhibition, % at 20 µM; S. cerevisiae tim10-1 ts strain growth, BacTiter-Glo, 24 h;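 active = inhibition of at least 40%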;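 note: mutant grown at 25 °C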
tim23-1 inh = growth inhibitors of tim23-1 mutant yeast. S. cerevisiae tim23-1 growth, BacTiter-Glo luminescence, 24 h. inhibition, % at 20 µM. 1.3% of 330,000 active. AID 463212;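 active = growth inhibition of the mutant yeast at or above 50%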;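 note: temperature-sensitive mutant grown at 25 °C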
NALP1 inh = NALP1 inhibition. S. cerevisiae NALP1/ASC/caspase-1 growth, X-gal OD620, 72 h. inhibition, % at 10 µM. 0.61% of 280,000 active. AID 2071; in the data active = inhibition mostly above about 24%, no sharp cut-off; inactive = mostly below about 32%
NALP3 yeast inh = blocks the NALP3 inflammasome reconstituted in yeast | Yeast reconstituted NLRP3/ASC/caspase-1, beta-gal luminescence, 24 h | inhibition, % at 10 µM | 0.39% of 330,000 active | AID 2825;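 active = inhibition of 50% or more; inactive = inhibition below 50%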
tim10-1 conf = confirmation of tim10-1 mutant yeast growth inhibitors | shares compounds with tim10-1 inh | 56% of 7,400 active | inhibition, % at 20 µM | S. cerevisiae tim10-1 ts strain growth, BacTiter-Glo, 24 h | AID 463213;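 active = inhibition of yeast growth at or above a set limit in either of two repeat tests at 20 µM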;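 note: tim10-1 mutant grown at permissive 25 °C to find synthetic lethal compounds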
Of the large screens only hits and unclear results are named; the others gave an inactive call (follow-up assays come after a bar, where shown). Rows were chosen to be rich in hits. Some 4% of all compounds tested hit in one or more screens of this group.

Cc1ccc(-c2noc(CN(C(=O)C(c3ccccc3)c3ccccc3)C(C)C)n2)cc1	tim10-1 inh 41 | tim10-1 conf inactive
CCN(CC)C(=O)Cn1cc(C(=O)C(=O)N2CCN(c3ccc([N+](=O)[O-])cc3)CC2)c2ccccc21	none
O=[N+]([O-])c1ccc(-c2csc(N3CCc4ccccc4C3)n2)cc1	none
O=C(CSc1nnc(-c2ccc(F)cc2)o1)Nc1ccccc1N1CCOCC1	tim10-1 inh 40.0 (no result: NALP1 inh) | tim10-1 conf inactive
O=C(Nc1ccc(Cl)cc1)C1CCCN(c2ncnc3c2nc2n3CCCCC2)C1 (centres undefined)	tim10-1 inh 53 | tim10-1 conf inactive
COc1ccc(/C=C2\CCC/C(=C\c3ccc(OC)c(OC)c3OC)C2=O)c(OC)c1OC	tim10-1 inh 40.7 | tim10-1 conf inactive
COc1cc(C(=O)Nc2ccc3nc(N4CCOCC4)sc3c2)cc(OC)c1OC	tim10-1 inh 41.2 (no result: NALP1 inh) | tim10-1 conf inactive
COC(=O)c1ccc(N2C(=O)CC(N(C)CCc3ccc(OC)c(OC)c3)C2=O)cc1 (centres undefined)	tim10-1 inh 41 | tim10-1 conf 44
Cc1ccc2occ(/C=C/C(=O)c3ccccc3O)c(=O)c2c1	tim10-1 inh 48 | tim10-1 conf 33
CNC(=S)NNC(=O)c1cc(-c2cccnc2)nc2ccccc12	tim10-1 inh 49 | tim10-1 conf 40
C[C@@H]1CC=C[C@H]2[C@H]1C(=O)N(Cc1ccccc1)[C@H]2c1ccc(F)c(Br)c1	none (no result: TIM10 inh, tim10-1 inh, tim23-1 inh, NALP3 yeast inh)
COCc1c(C(=O)N/N=C/c2ccncc2)nnn1-c1nonc1N	none
CCc1ccc(CNC(=O)CCCn2c(=O)c3cccn3c3cccnc32)cc1	tim10-1 inh 46 | tim10-1 conf inactive
COc1ccc(S(=O)(=O)N2CCCCC2)cc1NC(=O)C1COc2ccccc2O1 (centres undefined)	none (no result: NALP1 inh)
O=C(CC1S/C(=N/N=C2CCCCCC2)NC1=O)Nc1ccc(Br)cc1F (centres undefined)	tim10-1 inh 44.0 | tim10-1 conf inactive
c1csc(-c2nc3ccccc3[nH]2)c1	none
O=C1C2ON(c3ccc(Cl)cc3)C(c3ccco3)C2C(=O)N1c1ccccc1 (centres undefined)	tim10-1 inh 44 | tim10-1 conf 35
CCN(CC)S(=O)(=O)c1ccc(C)c(NC(=O)/C=C/c2cccs2)c1	tim10-1 inh 45 | tim10-1 conf 30
CCn1c(O)c(N=Nc2ccc3ccccc3n2)c2ccccc21	none
NS(=O)(=O)c1ccc(NC(=O)/C(=C/c2ccncc2)NC(=O)c2ccccc2)cc1	none
COc1ccc(Cn2nnnc2CN2CCc3ccccc32)cc1	none
C=C1CC[C@@H]2[C@](C)(CO)[C@H](O)CC[C@@]2(C)[C@@H]1/C=C/C1=CCOC1=O	tim10-1 inh 98 | tim10-1 conf inactive
COc1ccc2cc(C3CC(c4ccco4)=NN3S(=O)(=O)c3ccccc3)c(Cl)nc2c1 (centres undefined)	tim10-1 inh 46.7 | tim10-1 conf inactive
O=C(CSc1nnc(CNC(=O)c2c(F)cccc2F)o1)NCc1ccc(F)cc1	none
COC(=O)c1cccc(CSc2nc(-c3ccccc3)c(C#N)c(=O)[nH]2)c1	tim10-1 inh 47.4 | tim10-1 conf inactive
O=C(CSc1n[nH]c(-c2ccco2)n1)N1c2ccccc2Sc2ccccc21	tim10-1 inh 46 | tim10-1 conf inactive
CCN(CC)CC(C)CNC(=O)C1(O)c2ccccc2NC(=O)N1c1ccc(Cl)c(Cl)c1 (centres undefined)	none
CCOC(=O)Nc1ccc(Oc2ccccc2)cc1	none
COc1ccc(C2(C)NC(=O)N(CC(=O)Nc3ccc(Br)c(C)c3)C2=O)cc1OC (centres undefined)	none
CC1(C)Cc2c(ccc3ccccc23)/C(=C/C(=O)N2CCCCC2)N1	tim10-1 inh 45 | tim10-1 conf 32
Cc1ccc(-n2nnnc2-c2cnn(-c3ccc(F)cc3)c2C(F)(F)F)cc1	tim10-1 inh 41.4 | tim10-1 conf inactive
O=C(Nc1cccnc1)OCc1ccccc1	none
COc1ccc(OC)c(N/C(C)=C/C(=O)c2ccccc2)c1	none
O=C(Oc1ccc2c(c1)O/C(=C\c1ccncc1)C2=O)c1ccccc1	tim10-1 inh 41.8 | tim10-1 conf inactive
CC(=O)Nc1ccc(NC(=O)c2ccc([N+](=O)[O-])cc2Cl)cc1	none
CCn1ccnc1CN(C)Cc1cn(-c2cc(C)ccc2C)nc1-c1ccccc1	tim10-1 inh 42 | tim10-1 conf inactive
O=C(NCCO)c1cccc(Nc2nc(-c3ccccc3)c3cc(Cl)ccc3n2)c1	tim10-1 inh 45 | tim10-1 conf inactive
CCCc1cc(=O)oc2cc(OCC(=O)N3CCN(C(=O)C4COc5ccccc5O4)CC3)ccc12 (centres undefined)	none
CCOC(=O)C(c1ccccc1)C(Nc1ccc(F)cc1)c1ccccn1 (centres undefined)	none
O=[N+]([O-])c1ccc(N=NN(CCO)CCO)cc1	none
Cc1nn(Cc2ccc(Cl)c(Cl)c2)c(C)c1NC(=O)c1sc2ccccc2c1Cl	tim10-1 inh 41 (no result: NALP1 inh) | tim10-1 conf 41
Fc1cccc(Cl)c1CNCc1ccccc1Cl	none
N#Cc1c(NC(=O)c2ccc(Cn3cc(Br)cn3)o2)sc2c1CCCCCC2	tim10-1 inh 41 | tim10-1 conf 32
CCC(C)c1ccc(NC(=O)Nc2cccnc2)cc1 (centres undefined)	tim10-1 inh 43.3 | tim10-1 conf 33.5
O=C(N/N=C/c1cc([N+](=O)[O-])ccc1Cl)c1cc(-c2ccccc2)nc2ccccc12	none (no result: NALP1 inh)
CCn1nc(C)c(NC(=O)c2cnn3c(C(F)F)cc(-c4ccccc4)nc23)c1C	tim10-1 inh 42 | tim10-1 conf inactive
COc1ccc(-n2cnc3ccccc3c2=O)c([N+](=O)[O-])c1	none
CCOC(=O)c1cc(C(C)(C)C)oc1CNC(=O)c1c(C)oc2c1CCCC2	tim10-1 inh 43.6 | tim10-1 conf 33.1
O=c1c2ccccc2sn1-c1cc(S(=O)(=O)N2CCOCC2)ccc1N1CCCC1	none
CC(=O)Nc1ccccc1C(=O)C(=O)Nc1ccc(C)c(C)c1	none
COc1ccc(/C(N)=N/OC(=O)CCC2CCCC2)cc1OC	tim10-1 inh 45.7 | tim10-1 conf 36.8
O=C1c2ccccc2C(=O)N1CCc1nc2ccccc2c(=O)n1-c1ccccn1	tim10-1 inh 49 | tim10-1 conf inactive
COc1cc(OC)cc(OC(=O)C2CCN(C(=O)c3ccc(Cl)cc3)CC2)c1	none (no result: NALP1 inh)
CN(CC(=O)O/N=C(\N)c1ccc([N+](=O)[O-])cc1)S(=O)(=O)c1ccc2ccccc2c1	tim10-1 inh 45 | tim10-1 conf 47
